# In ChEMBL document CHEMBL3988442, “University of Dundee, Small-Polar-MMV Screening Library” (2021):
# For some of these results: Entries with a potency or affinity are not part of this list.
# What was measured:
# Set-up in all cases: scale not given: direction of the effect not stated beside the values
# [1] = molecular target: Protein translocase subunit SecA (Escherichia coli (strain K12)) (UniProt P10408); assay: Assay to Identify E. coli SecA ATPase Inhibitors; type: functional; details: 30 µM
# Sequence of Protein translocase subunit SecA (Escherichia coli (strain K12)) (P10408 whole entry): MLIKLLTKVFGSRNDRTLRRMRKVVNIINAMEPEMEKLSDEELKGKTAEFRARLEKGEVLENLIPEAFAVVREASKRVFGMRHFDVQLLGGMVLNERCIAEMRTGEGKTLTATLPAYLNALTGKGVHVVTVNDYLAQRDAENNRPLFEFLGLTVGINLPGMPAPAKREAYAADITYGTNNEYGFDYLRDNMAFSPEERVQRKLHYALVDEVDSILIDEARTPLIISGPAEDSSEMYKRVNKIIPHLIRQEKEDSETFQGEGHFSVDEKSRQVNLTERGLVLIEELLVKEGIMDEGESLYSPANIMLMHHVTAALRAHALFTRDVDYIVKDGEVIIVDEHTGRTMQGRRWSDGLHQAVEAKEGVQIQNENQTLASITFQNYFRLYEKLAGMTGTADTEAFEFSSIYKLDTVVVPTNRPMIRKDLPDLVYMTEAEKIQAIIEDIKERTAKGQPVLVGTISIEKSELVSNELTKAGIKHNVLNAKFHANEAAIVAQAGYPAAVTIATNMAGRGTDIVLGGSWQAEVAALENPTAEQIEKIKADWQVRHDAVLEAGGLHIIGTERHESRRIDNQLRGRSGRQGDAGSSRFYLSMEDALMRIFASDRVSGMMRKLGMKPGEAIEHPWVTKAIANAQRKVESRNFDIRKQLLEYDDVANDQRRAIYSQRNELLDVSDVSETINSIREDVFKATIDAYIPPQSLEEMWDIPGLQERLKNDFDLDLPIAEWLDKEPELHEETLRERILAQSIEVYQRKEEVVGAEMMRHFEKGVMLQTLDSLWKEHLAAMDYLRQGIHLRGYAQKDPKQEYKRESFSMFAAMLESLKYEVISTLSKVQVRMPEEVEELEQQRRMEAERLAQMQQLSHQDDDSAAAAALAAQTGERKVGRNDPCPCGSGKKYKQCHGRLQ
# [2] = molecular target: T1, Ubiquitin-activating enzyme e1, putative (Leishmania donovani (strain BPK282A1)) (UniProt E9BSI1); assay: Leishmania donovani Ubiquitin Activating Enzyme (LdE1); type: functional; details: 30 µM
# T1 sequence (whole entry): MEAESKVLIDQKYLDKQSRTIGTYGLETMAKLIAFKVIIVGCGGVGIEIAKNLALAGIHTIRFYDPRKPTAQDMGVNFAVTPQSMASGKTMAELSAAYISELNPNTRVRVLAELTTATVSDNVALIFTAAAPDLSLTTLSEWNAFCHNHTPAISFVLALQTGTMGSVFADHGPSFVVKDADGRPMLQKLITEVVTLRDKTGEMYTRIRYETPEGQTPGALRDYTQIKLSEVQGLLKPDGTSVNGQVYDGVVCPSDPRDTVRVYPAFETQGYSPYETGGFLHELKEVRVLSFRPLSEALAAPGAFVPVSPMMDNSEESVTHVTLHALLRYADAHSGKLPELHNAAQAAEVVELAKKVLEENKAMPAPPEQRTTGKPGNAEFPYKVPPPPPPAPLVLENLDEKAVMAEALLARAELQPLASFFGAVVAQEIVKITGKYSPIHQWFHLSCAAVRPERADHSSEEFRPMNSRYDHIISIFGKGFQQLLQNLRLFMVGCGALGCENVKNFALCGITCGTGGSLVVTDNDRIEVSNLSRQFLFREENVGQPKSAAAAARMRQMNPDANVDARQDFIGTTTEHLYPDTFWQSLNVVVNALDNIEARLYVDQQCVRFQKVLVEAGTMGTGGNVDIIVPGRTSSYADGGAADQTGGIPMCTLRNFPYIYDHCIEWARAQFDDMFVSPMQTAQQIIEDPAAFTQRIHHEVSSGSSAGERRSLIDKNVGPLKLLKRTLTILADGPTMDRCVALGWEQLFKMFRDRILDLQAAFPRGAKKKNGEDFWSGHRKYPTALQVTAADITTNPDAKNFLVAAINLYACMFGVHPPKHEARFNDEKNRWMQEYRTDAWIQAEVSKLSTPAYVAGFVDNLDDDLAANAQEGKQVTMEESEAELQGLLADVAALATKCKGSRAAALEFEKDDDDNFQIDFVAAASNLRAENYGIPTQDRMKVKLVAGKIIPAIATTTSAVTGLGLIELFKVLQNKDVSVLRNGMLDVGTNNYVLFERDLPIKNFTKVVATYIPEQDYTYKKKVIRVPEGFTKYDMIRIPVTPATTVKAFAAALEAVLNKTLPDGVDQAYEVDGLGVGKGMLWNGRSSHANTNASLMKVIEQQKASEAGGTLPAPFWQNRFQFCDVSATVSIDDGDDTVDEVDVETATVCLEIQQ
# [3] = molecular target: AMP-activated protein kinase, AMPK (Homo sapiens) (UniProt P54646+O43741+P54619+Q9UGJ0+Q9Y478+Q13131+Q9UGI9); assay: AMP-dependent Kinase enzyme assay. An in vitro enzyme assay that detects ADP turnover that is directly proportional to AMPK activity. This uses naive AMPK that is activated during the assay with MK-8722; type: functional; details: 30 µM
# [4] = molecular target: Sialic acid-binding Ig-like lectin 9 (Homo sapiens) (UniProt Q9Y336); assay: Hs-Siglec9 ALPHAscreen SOP 20170721; details: 10 µM
# Sequence of Sialic acid-binding Ig-like lectin 9 (Homo sapiens) (Q9Y336 whole entry): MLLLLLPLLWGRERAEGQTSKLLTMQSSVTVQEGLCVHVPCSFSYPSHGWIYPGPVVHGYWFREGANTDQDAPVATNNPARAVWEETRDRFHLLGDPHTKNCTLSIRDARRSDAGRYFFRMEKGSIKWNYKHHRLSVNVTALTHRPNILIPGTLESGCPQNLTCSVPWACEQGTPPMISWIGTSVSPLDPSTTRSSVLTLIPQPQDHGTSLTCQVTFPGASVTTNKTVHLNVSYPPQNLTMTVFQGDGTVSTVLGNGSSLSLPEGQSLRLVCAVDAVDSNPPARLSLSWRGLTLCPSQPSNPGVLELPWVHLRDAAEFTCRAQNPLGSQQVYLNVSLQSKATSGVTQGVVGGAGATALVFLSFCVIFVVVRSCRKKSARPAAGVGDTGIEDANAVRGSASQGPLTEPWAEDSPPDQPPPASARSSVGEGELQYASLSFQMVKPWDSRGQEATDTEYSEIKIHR
# [5] = tested on: Trypanosoma cruzi; assay: Trypanosoma cruzi phosphomannomutase and mannose-1-phosphate guanylyltransferase assay; type: functional; details: 10 µM
# [6] = molecular target: T2, Arginase-2, mitochondrial (Homo sapiens) (UniProt P78540); assay: in vitro enzyme assay to detect the production of urea directly proportional to the activity of Arginase II; type: functional; details: 33.3 µM; further: in the data most compounds retested in dose-response had high values
# T2 sequence (whole entry): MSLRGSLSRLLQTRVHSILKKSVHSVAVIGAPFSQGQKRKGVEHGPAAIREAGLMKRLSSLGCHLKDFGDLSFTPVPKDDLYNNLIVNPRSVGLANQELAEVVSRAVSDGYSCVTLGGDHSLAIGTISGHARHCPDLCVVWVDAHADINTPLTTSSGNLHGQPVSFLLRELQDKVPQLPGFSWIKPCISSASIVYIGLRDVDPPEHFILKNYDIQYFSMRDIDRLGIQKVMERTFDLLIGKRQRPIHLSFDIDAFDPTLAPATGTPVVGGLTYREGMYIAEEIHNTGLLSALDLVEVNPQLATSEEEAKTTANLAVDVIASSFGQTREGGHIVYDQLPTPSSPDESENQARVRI
# [7] = molecular target: T3, Proteasome subunit beta (Trypanosoma cruzi) (UniProt O96673); assay: Trypanosoma cruzi proteasome chymotrypsin-like activity (TcProtChymo) assay.; further: in the data most compounds retested in dose-response had high values; type: functional; details: 9.37 µM
# T3 sequence (whole entry): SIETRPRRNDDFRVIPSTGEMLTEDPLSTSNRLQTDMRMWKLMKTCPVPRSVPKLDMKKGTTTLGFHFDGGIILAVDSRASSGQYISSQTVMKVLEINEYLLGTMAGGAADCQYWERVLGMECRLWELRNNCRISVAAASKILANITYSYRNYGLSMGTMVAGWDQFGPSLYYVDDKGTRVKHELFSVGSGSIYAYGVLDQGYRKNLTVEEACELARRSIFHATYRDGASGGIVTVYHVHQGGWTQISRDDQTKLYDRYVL
# [8] = species on record: Homo sapiens; assay: To identify inhibition of the IFN signalling (Jak-Stat) pathway via expression of an eGFP reporter gene under the control of an IFN-stimulated response element (ISRE) containing MxA promoter.; type: functional; details: 30 µM
# [9] = molecular target: T4, Tyrosyl-tRNA synthetase, putative (Trypanosoma cruzi (strain CL Brener)) (UniProt Q4DSP6); assay: Trypanosoma cruzi tyrosyl tRNA synthetase (TcYRS) _High Tyrosine SOP; type: functional; details: 30 µM; further: in the data most compounds retested in dose-response had high values
# T4 sequence (whole entry): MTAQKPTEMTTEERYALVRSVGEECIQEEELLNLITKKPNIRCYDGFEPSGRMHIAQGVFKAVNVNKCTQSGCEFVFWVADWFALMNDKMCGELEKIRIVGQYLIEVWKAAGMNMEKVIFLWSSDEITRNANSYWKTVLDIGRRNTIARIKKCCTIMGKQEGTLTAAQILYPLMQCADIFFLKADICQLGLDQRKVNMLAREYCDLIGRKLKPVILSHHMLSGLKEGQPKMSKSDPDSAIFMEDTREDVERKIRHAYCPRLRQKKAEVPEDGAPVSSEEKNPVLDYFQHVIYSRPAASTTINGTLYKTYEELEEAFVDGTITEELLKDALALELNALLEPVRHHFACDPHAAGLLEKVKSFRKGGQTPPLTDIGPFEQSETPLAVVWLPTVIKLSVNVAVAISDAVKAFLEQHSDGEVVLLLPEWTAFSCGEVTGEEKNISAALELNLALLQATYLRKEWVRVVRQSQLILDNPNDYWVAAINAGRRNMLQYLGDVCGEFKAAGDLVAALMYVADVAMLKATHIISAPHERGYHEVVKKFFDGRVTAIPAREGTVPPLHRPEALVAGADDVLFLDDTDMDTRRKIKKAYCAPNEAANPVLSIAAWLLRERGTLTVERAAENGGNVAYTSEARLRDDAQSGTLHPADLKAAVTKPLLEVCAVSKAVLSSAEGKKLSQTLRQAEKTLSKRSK
# [10] = molecular target: T4, Tyrosyl-tRNA synthetase, putative (Trypanosoma cruzi (strain CL Brener)); assay: Trypanosoma cruzi tyrosyl tRNA synthetase (TcYRS) SOP; type: functional; details: 30 µM
# [11] = molecular target: Chromo domain-containing protein 1 (Saccharomyces cerevisiae (strain ATCC 204508 / S288c) (Baker's yeast)) (UniProt P32657); assay: ScCHD-1 Enzyme Inhibition Assay; type: functional; details: 30 µM; further: in the data most compounds retested in dose-response had high values
# Sequence of Chromo domain-containing protein 1 (Saccharomyces cerevisiae (strain ATCC 204508 / S288c) (Baker's yeast)) (P32657 whole entry, the tested form may be a part): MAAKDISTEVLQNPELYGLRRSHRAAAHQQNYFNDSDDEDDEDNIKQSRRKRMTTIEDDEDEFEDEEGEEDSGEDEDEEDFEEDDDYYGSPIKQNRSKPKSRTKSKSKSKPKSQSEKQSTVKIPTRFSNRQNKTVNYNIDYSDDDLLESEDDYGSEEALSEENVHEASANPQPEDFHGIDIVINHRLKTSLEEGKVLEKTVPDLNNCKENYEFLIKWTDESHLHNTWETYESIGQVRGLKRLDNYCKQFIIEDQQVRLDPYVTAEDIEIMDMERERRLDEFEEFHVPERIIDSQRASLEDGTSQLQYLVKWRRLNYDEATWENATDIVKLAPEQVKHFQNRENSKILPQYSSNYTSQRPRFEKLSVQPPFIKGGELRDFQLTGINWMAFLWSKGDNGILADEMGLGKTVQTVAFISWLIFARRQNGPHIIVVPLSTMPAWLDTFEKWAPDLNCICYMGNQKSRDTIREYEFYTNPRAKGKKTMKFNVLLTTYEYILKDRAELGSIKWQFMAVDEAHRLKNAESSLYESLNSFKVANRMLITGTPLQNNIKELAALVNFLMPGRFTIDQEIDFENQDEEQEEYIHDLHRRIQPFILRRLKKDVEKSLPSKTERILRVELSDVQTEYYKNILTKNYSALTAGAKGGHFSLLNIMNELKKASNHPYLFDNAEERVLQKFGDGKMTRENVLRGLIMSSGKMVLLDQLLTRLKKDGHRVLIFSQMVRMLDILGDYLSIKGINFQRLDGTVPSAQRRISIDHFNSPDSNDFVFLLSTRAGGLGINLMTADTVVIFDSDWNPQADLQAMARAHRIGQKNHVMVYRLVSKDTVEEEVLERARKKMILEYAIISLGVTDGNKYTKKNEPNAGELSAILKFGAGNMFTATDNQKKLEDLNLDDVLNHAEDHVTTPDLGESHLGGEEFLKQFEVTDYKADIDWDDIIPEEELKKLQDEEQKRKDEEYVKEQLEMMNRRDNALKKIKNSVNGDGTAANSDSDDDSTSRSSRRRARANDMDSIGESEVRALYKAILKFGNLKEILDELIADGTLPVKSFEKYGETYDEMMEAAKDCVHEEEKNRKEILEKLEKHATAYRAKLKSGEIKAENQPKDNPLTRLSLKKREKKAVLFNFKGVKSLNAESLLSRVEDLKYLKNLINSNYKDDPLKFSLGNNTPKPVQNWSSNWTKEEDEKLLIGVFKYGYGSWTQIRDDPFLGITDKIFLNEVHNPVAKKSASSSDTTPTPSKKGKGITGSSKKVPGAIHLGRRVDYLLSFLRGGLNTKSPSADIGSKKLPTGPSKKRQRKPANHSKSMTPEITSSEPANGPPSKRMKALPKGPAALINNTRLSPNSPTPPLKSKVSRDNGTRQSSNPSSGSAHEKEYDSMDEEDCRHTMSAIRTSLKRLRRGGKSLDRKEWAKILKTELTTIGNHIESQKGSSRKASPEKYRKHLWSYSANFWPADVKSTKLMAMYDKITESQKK
SMILES,Percent Effect [1] [%],Percent Effect [2] [%],Percent Effect [3] [%],Percent Effect [4] [%],Percent Effect [5] [%],Percent Effect [6] [%],Percent Effect [7] [%],Percent Effect [8] [%],Percent Effect [9] [%],Percent Effect [10] [%],Percent Effect [11] [%]
CCOc1ccccc1-c1noc(CN2CC(n3cccn3)C2)n1,-1.57,2.6,2.37,-3.32,8.13,-3.16,2.99,4.34,0.952,7.06,-6.41
CCc1nnc2n1CCN(C(=O)Cc1csc(-c3ccco3)n1)C2,-4.35,15.2,-5.8,9.4,-1.04,3.8,8.76,13.3,4.43,11.4,-4.32
Cn1cc(C2CCCN2C(=O)c2ccc(Br)o2)cn1 (stereo not given),-4.98,13.2,2.02,-8.81,-3.64,1.08,1.27,16.1,0.493,1.24,1.07
CCn1ccnc1CN1CCN(CC(=O)NC(C)(C#N)C2CC2)CC1 (stereo not given),1.69,15.8,-1.29,-1.29,-8.84,-3.45,18.9,16.7,5.39,9.76,-5.07
CCCN(Cc1ccccc1)Cn1nc(C)c2c(C)onc2c1=O,-7,10.8,-10.2,25.6,4.62,-4.81,1.98,8.04,5.42,18.5,-13.4
CCOC(=O)NC(C(=O)NCc1ccc(N2CCCCC2)nc1)C(C)C (stereo not given),-0.611,13.5,-4,-4.82,-5.94,0,13.9,28.9,3.45,16.1,-3.65
CC(C)COC(C)C(=O)NCc1ccc(N(C)C)cc1 (stereo not given),-2.38,23.4,3.83,-18.6,2.06,-2.32,23.4,5.87,5.71,30.6,-26.1
COc1ccc(-n2cnnc2SCC(C)(C)O)cn1,-0.589,2.67,-3.7,25.4,3.02,16.7,-5.75,15.9,3.83,3.7,-1.24
CN(C)C1CCN(C(=O)c2ccc(Cn3ccccc3=O)o2)CC1,-2.62,8.11,3.53,12.9,2.88,0.924,0,5.91,6.93,23.2,-4.27
CC1(C)CC(N(Cc2ccccc2)Cc2cccnc2)CC(C)(C)N1,-8.83,17.6,-4.84,9.22,5.73,-6.73,7.8,-4.57,6.45,9.09,-29.8
CCCc1noc(CCC(=O)NC(C)c2nnc3n2CCCCC3)n1 (stereo not given),-0.578,8.11,-6.02,5.58,-2.64,5.21,19.5,3.01,3.23,8.64,-5.75
O=C(NCCc1ccncc1)C1CCN(Cc2ccco2)CC1,-7.38,-2.67,-2.38,-3.22,-6.52,-2.6,12.7,25.9,-1.64,1.24,-7.8
C[C@@H]1CN(C(=O)c2ccc(C#N)nc2)C[C@@]1(O)C1CC1,-4.79,13.5,-4.57,30.4,9.65,-1.91,5,1.76,2.65,14.6,-12.3
COc1cccc(-n2c(C)cc(C(=O)NS(C)(=O)=O)c2C)c1,-2.83,20.2,-2.25,-3.1,-4.63,2.28,2.21,8.44,6.4,13.9,-5.99
COCC1CC2(CCN(C(=O)c3cccc(C)c3)CC2)CO1 (stereo not given),-0.162,5.2,3.05,6.28,-1.68,-1.94,1.74,-8.87,-3.17,-3.85,-5.05
Cc1cc(NC(=O)C(c2cccc(F)c2)N2CCOCC2)ccn1 (stereo not given),-4.97,10.5,2.55,5.76,1.66,-9.47,10.6,3.19,2.13,7.79,-7.19
Cc1nnc(NC(=O)NCc2ccc(N3CCN(C)CC3)nc2)s1,-5,15.8,-3.09,-1.76,-5.32,-0.36,13.6,3.4,5.42,18.5,-9.38
CC1CCN(S(=O)(=O)NCC2CCOc3ccccc3C2)CC1 (stereo not given),-7.79,2.6,4.04,4.95,-2.46,-8.28,6.16,23.1,0,3.7,-0.0656
COCCc1noc(CN2CCc3nn(C(C)C)c(=O)cc3C2)n1,-3.44,18.4,-7.36,-6.23,-4.58,0.719,6.18,6.48,5.42,11.1,-11.2
Cc1noc([C@H]2CC[C@@H]3[C@@H](CCN3S(C)(=O)=O)O2)n1,-6.38,2.7,1.84,-1.29,0.977,3.75,6.17,-5.62,7.92,11,-2.42
